# Test results reported in PubChem BioAssay (NCATS).
# Records with an inconclusive call do not appear. Calls of active or inactive are those of the source. Calls come from the whole dose curve; as a rule, active = well fitted cell-killing curve with a large enough effect; inconclusive = small, poorly fitted or top-dose-only effect; inactive = no such curve, though single readings can be large or run the other way.
# Assay: qHTS of pediatric cancer cell lines to identify multiple opportunities for drug repurposing: Primary screen for OHS-50 cells (AID 1347103); note: nearly all actives have a fitted effect of over 40% in size;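 for activity change, negative = cytotoxic: plate controls were DMSO neutral control for no effect and bortezomib positive control for full effect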
# Conditions: OHS-50 osteosarcoma viability, CellTiter-Glo luminescence, 48 h; series mostly up to 57.3 µM; activity change, negative = cytotoxic: at the top concentration
# Outline: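 Cells (500-1,000/well) rested 5 h, then received compounds for 48 h; metabolically active cells were measured by CellTiter-Glo luminescence. Final concentrations spanned up to 46 µM (MIPE, 11-point) or 0.59 nM-46 µM (NPC, 8-point) in primary screens, 11-point in follow-ups.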
# Potency is the fitted concentration of half-maximal effect.
Compound,Potency,"activity change, negative = cytotoxic"
COc1cc2c(cc1O)CCC1C2CC[C@@]2(C)C1CC[C@@H]2O (some centres undefined),7.69 µM (active),
C=Cc1c(C)c2cc3nc(cc4[nH]c(cc5nc(cc1[nH]2)C(C)=C5CCC(=O)O)c(CCC(=O)OC)c4C)[C@@]1(C)C3=CC=C(C(=O)OC)[C@H]1C(=O)OC,0.769 µM (active),
CCc1ccc(C(=O)Nc2cc(CN3CCN(C)CC3)cc(C(F)(F)F)c2)cc1C#Cc1cnc2ccnn2c1,12.2 µM (active),
CC(=O)N[C@@H]1[C@H](O[C@@H]2c3ccc(c(Cl)c3)Oc3cc4cc(c3O[C@H]3O[C@H](CO)[C@@H](O)[C@H](O)[C@H]3NC(=O)CCCCCCCC(C)C)Oc3ccc(cc3Cl)C[C@H]3NC(=O)[C@H](N)c5ccc(O)c(c5)Oc5cc(O)cc(c5)[C@H](NC3=O)C(=O)N[C@H]4C(=O)N[C@H]3C(=O)N[C@@H]2C(=O)N[C@@H](C(=O)O)c2cc(O)cc(O[C@H]4O[C@H](CO)[C@@H](O)[C@H](O)[C@H]4O)c2-c2cc3ccc2O)O[C@H](CO)[C@@H](O)[C@@H]1O,,6.28% (inactive)
Cc1[nH]c(C=C2C(=O)Nc3ccccc32)c(C)c1CCC(=O)O,1.22 µM (active),
COc1cc2ncnc(Nc3cccc(Br)c3)c2cc1OC,15.3 µM (active),
N[C@H]1CN(c2c(F)cc3c(=O)c(C(=O)O)cn(C4C[C@@H]4F)c3c2Cl)CC12CC2 (some centres undefined),,104% (inactive)
CC(C)Oc1ccc(C(=O)N[C@H](CNC(=O)CN(C)C)Cc2ccc(-c3cn4cccc([C@H](C)O)c4n3)cc2)cc1Cl,2.43 µM (active),
Nc1nc(N)c2nc(-c3cccc(O)c3)c(-c3cccc(O)c3)nc2n1,19.3 µM (active),
